Screening results from PubChem BioAssay.
Hits are enriched below; roughly 15% of the tested compounds scored in any of these assays.
Pf growth 96h = Primary qHTS for delayed death inhibitors of the malarial parasite plastid, 96 hour incubation; P. falciparum luciferase reporter growth, 96 h; Potency, µM (highest dose often 28.7 µM), without a hit: top-dose activity change, negative = inhibition, hits mostly inhibitors; 320,000 tested, 6.9% active; further: potency means the concentration at half of the fitted maximal effect; on the % scale 0 is the no-effect control and ±100 the full control effect
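Luminescence readout: decreased luciferase signal marks inhibited growth of reporter-expressing P. falciparum in infected red cells (2% hematocrit, 0.05% parasitemia final), exposed to compound two generations (96 h, 37 C, 5% CO2).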
Sm TGR block = qHTS Assay for the Inhibitors of Schistosoma Mansoni Peroxiredoxins; Schistosoma mansoni thioredoxin glutathione reductase (TGR), Q962Y6; purified TGR, DTNB reduction, TNB absorbance 405 nm; Potency, µM (highest dose often 114 µM), for the others: at the top dose activity change, negative = inhibition, most hits filed as inhibitors; 360,000 tested, 3% active; AID 485364, 2010; further: potency means the concentration at half of the fitted maximal effect; on the % scale 0 is the no-effect control and ±100 the full control effect; nearly all actives have a fitted effect of over 60% in size
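Kinetic colorimetric format: TGR-catalysed, NADPH-driven DTNB reduction monitored via TNB absorbance. Enzyme dispensed at 20 nM; compound exposure 15 min at room temperature before reaction start.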
SARS PLP yeast = qHTS of Yeast-based Assay for SARS-CoV PLP; S. cerevisiae expressing SARS-CoV PLpro, growth rescue; Potency, µM (doses to about 32.9 µM), without a hit: at the highest dose activity, positive = growth rescue, most hits filed as activators; 330,000 tested, 0.19% active; AID 485353, 2010; calls by dose curve; further: potency means the concentration at half of the fitted maximal effect; 0% is about no effect; nearly all actives have a fitted effect of over 55% in size
HCV inhibitor = qHTS Assay for Inhibitors of Hepatitis C Virus (HCV). 340,000 tested, 3.4% active. AID 651820, 2012. Potency, µM (series often up to 41.8 µM), for inactives: at the top dose activity change, negative = inhibition, most hits filed as inhibitors. Huh7.5.1 HCVcc-Cre infection, luciferase reporter, 44 h; further: potency means the concentration at half of the fitted maximal effect; on the % scale 0 is the no-effect control and ±100 the full control effect
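1,000 cells/well; 4 h culture; + compound; + HCVcc-Cre (~0.5 moi); 44 h; luciferase substrate, RT 15 min; read 15 sec.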
HCMV inh = qHTS Assay for inhibitors of the human cytomegalovirus (HCMV). HFF cells, HCMV-luciferase reporter, 72 h; active compounds read low. activity change, negative = inhibition, % at 57.5 µM. 410,000 tested, 4.5% active. AID 1259415, 2018; in the data active means activity change below about -60%; inconclusive means no clear call, values can overlap the other calls; inactive means above about -39%; further: on the % scale 0 is the no-effect control and ±100 the full control effect
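Cell-based, HFFs, 1000 cells/well, 16 h 37C; cpds in DMSO + HCMV-luc, MOI 1 PFU/cell; 72 h 37C; OneGlo luminescence after 5 min RT; norm. to buffer vs Salinomycin 10uM.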
Pf growth 48h = Primary qHTS for delayed death inhibitors of the malarial parasite plastid, 48 hour incubation | P. falciparum luciferase growth in erythrocytes, 48 h | Potency, µM (doses to about 28.7 µM), without a hit: at the top dose activity change, negative = inhibition, most hits filed as inhibitors | 310,000 tested, 5.9% active | AID 504832, 2011; further: potency means the concentration at half of the fitted maximal effect; on the % scale 0 is the no-effect control and ±100 the full control effect
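In quantitative HTS format, infected erythrocytes bearing luciferase-reporter parasites were treated for a single generation at 37 C. Luminescence after adding detection reagent served as the growth measure.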
* = called active by the depositor; ? = inconclusive; . = no result given. Unless noted, the call rests on the fitted dose curve; in most records, active means well fitted curve in the direction sought with a large enough effect; inconclusive means small, poorly fitted or top-dose-only effect, or another doubt; inactive means no such curve, though single readings can be large; an effect the other way counts as inactive or inconclusive.

SMILES	Pf growth 96h	Sm TGR block	SARS PLP yeast	HCV inhibitor	HCMV inh	Pf growth 48h
Cc1ccc(C)c(NC(=O)CSc2c3c(nc4ccc(Cl)cc24)CCCC3)c1	.	0.5%	.	.	-74.4*	.
Cc1ccc(N(CC(=O)N2CCCCCC2)S(C)(=O)=O)cc1Cl	7.38µM*	-2.7%	-3.1%	3.6%	?	-21.8%
CC1(C(=O)NS(=O)(=O)c2cccs2)CCN1C(=O)c1ccccc1CCc1ccccc1 (centres undefined)	.	.	.	.	-9.4	.
CC(=O)c1ccccc1NC(C(=O)NCc1ccccc1)C(C)C (centres undefined)	.	.	.	.	-17.6	.
O=C(CS(=O)CC(=O)Nc1cccnc1)Nc1ccc(F)cc1 (centres undefined)	-1.9%	4.2%	1.5%	-0.5%	5.4	?
CCCCn1nc(C(=O)NCc2ccccc2CN2CCCC2)c2ccccc2c1=O	7.38µM*	-18.0%	1.0%	?	-18.2	9.28µM*
OC[C@H](O)[C@H](O)[C@@H](O)[C@@H](O)[C@@H]1SC(c2ccccc2)=NN1c1ccccc1	?	?	-1.3%	-21.3%	-0.4	13.1µM*
Cc1cccc(C)c1NCc1n[nH]c(=S)n1-c1ccccc1	1.4%	.	0.2%	12.7%	3.6	14.3%
O=C(c1cnn(-c2ccccc2)c1-n1cccc1)N1CCN(C2CCCCC2)CC1	140.5%	-16.0%	0.0%	13.3%	28.0	-11.1%
Cc1ccc(NC(=O)c2sc3nc(-c4ccc(F)cc4)cn3c2C)c(C)c1	.	2.3%	.	.	6.0	.
Cc1nnsc1S(=O)c1ccc(Cl)cc1 (centres undefined)	1.65µM*	-2.9%	2.2%	?	?	.
Cc1oc(-c2ccc(F)cc2)nc1CN1CCCC(C(=O)N2CCOCC2)C1 (centres undefined)	35.2%	3.2%	5.2%	-11.4%	-37.1	-25.5%
Cc1ccccc1C(=O)N(Cc1ccc(N(C)C)cc1)Cc1ccco1	.	2.5%	.	.	-30.6	.
COc1ccc(NC(=O)/C=C\C(=O)N(c2ccc(C(C)C)cc2)C(C(=O)NCc2ccco2)c2ccc(C)cc2)cc1 (centres undefined)	.	56.2µM*	.	.	-11.0	.
COc1cccc(C(=O)CSc2nccn2C)c1	11.7µM*	-13.5%	1.2%	-2.9%	2.3	76.7%
